The source of these data is paper PMC5540273 (PLoS ONE, 2017).

Each structure is given as a SMILES string.
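Further: KINOMEscan kinase panel screen.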

The test concerns WNK1. The settings on record: concentration: 1 μM,replicates: in singlicate; n = 1.
With `CC(C)N1C(=O)Cc2cc(Nc3ncc(C(F)(F)F)c(NCc4cccc(S(C)(=O)=O)c4)n3)ccc21`, the “%Inh” value is listed as 0%.

With `CN(C)CC(O)COc1ccc(Nc2nccc(-c3cnn4nc(N5CCOCC5)ccc34)n2)cc1` (stereo not shown) [GW767488], the “%Inh” value came to 18%.

In the case of `Cl.Cl.Nc1nc(-c2ccc3c(N)n[nH]c3c2)cc(N2CCCC(NC(=O)c3ccccc3)C2)n1` (stereo not shown) [GSK2286775], the “%Inh” value is 37%.

On to `Cc1cc2cn[nH]c2cc1-c1cccc2c(N)c(C(N)=O)nnc12`, for which the “%Inh” value was determined as 21%.

On to `CN(C)CCOc1ccc(-c2cc(-c3c[nH]nc3-c3ccccn3)ccn2)cc1` [GW835314], for which the “%Inh” value stood at 9%.

In the case of `COc1ccc(C[C@@H](CN)NC(=O)c2cc(Br)c(-c3ccnc4[nH]ccc34)s2)cc1.Cl.Cl` [GSK1389063], the “%Inh” value is on record as 11%.

As to `CNC(=O)c1ccccc1Sc1ccc2c(/C=C/c3ccccn3)n[nH]c2c1`, the “%Inh” value came out at 0%.

As for `CCn1c(-c2nonc2N)nc2c(C#CC(C)(C)O)nc(OCCN)cc21.Cl.Cl` [GSK902056], the “%Inh” value is given as 12%.

For the compound `Cc1ccc(-n2nc(C(C)(C)C)cc2NC(=O)Nc2ccc(OCCN3CCOCC3)c3ccccc23)cc1` [GW839464], the “%Inh” value is 0%.

As for `Nc1nc(Nc2ccccc2)cc(-c2ccc3c(N)n[nH]c3c2)n1` [GSK2225749], the “%Inh” value came to 5%.

For the compound `CCN(CC)CCCCNc1ncc2cc(-c3c(Cl)cccc3Cl)c(NC(=O)NC(C)(C)C)nc2n1`, the “%Inh” value is on record as 0%.

Regarding `C[C@@H]1CCN(C(=O)CC#N)C[C@@H]1N(C)c1ncnc2[nH]ccc12`, the “%Inh” value was 0%.

Consider `O=C(NCCNc1ccnc(NCc2ccc(F)cc2)n1)c1cc2ccccc2s1` [GSK1379944], for which the “%Inh” value turned out to be 10%.
